This passage reports growth inhibition results from PubChem BioAssay (NCI).

Assay [1] is described as follows: NCI Yeast Anticancer Drug Screen. Data for the rad50 strain (AID 155).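 Also: 0% = growth of vehicle-only cultures of the same strain.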 The following applies: S. cerevisiae rad50 strain growth inhibition, stronger effect = higher value. In outline:
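DNA repair mutant yeast, compound exposure, growth read-out; inhibition is taken relative to vehicle.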

Assay [2] in a line: NCI Yeast Anticancer Drug Screen. Data for the mec2-1 strain (AID 157). To be noted: S. cerevisiae mec2-1 strain, stronger effect = higher value. An outline of the steps:
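mec2-1 yeast strain, carrying an alteration in DNA damage repair or cell cycle control, was exposed to compounds; growth inhibition was measured relative to vehicle-treated controls.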

Assay [3] in a line: NCI Yeast Anticancer Drug Screen. Data for the sgs1 mgt1 strain (AID 161).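 Also: 0% = growth of cultures given vehicle only.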 To be noted: S. cerevisiae sgs1 mgt1 strain, stronger effect = higher value. An outline of the steps:
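Growth of a repair-deficient yeast mutant was monitored after compound treatment and expressed as inhibition relative to vehicle-treated cultures.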

Assay [4] can be described thus: NCI Yeast Anticancer Drug Screen. Data for the cln2 rad14 strain (AID 165).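 Also: 0% = growth equal to vehicle treated cultures.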 To be noted: S. cerevisiae cln2 rad14 strain, stronger effect = higher value. In outline:
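Yeast carrying cln2 and rad14 alterations (cell cycle control and DNA damage repair) were exposed to compounds. Growth inhibition was measured against vehicle-treated controls.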

Assay [5] in a line: NCI Yeast Anticancer Drug Screen. Data for the bub3 strain (AID 167). The following applies: S. cerevisiae bub3 mutant strain, stronger effect = higher value. An outline of the steps: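 In this screen, a yeast mutant lacking normal mitotic checkpoint function is challenged with compound. Relative growth versus vehicle gives the inhibition value.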
Assay [6] is described as follows: NCI Yeast Anticancer Drug Screen. Data for the mlh1 rad18 strain (AID 175). To be noted: S. cerevisiae mlh1 rad18 strain growth inhibition, stronger effect = higher value. In outline: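 Growth inhibition of the yeast strain was measured after compound exposure and expressed relative to vehicle-treated controls. The strain carries defined defects in DNA damage repair.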
Setting [7] is: at 5.0 µM (retest, dose inferred, filed as 0.5).
Where [8] appears, read: at 50.0 µM (retest, dose inferred, filed as 5.0).

Compounds without any hit were thinned out: in the full panel of roughly 79,000, 15% have a hit. A number with no mark means an inactive call. Activity calls are given as the source filed them. Rule as the data show it: active = growth inhibition above about 70%; inactive = the rest.

With `CC(=O)Nc1cccc2ccc(C)cc12`, the growth inhibition was 0% in assay [1] (setting [7]); 1% in assay [1] (setting [8]); -5.5% in assay [1] (at 50.0 µM); 2% in assay [2] (setting [7]); 4% in assay [2] (setting [8]); 4.85% in assay [2] (at 50.0 µM). The growth inhibition in assay [3] (setting [7]) was 1%; in assay [3] (setting [8]) it was 1%; in assay [3] (at 50.0 µM), -22.9%; in assay [4] (setting [7]) it was 1%; in assay [4] (setting [8]), 5%; in assay [4] (at 50.0 µM), 71.3% (active). Besides, the growth inhibition in assay [5] (setting [7]) is 1%; in assay [5] (setting [8]), -1%; in assay [5] (at 50.0 µM), 23.1%; in assay [6] (setting [7]), 0%; in assay [6] (setting [8]) it was 2%; in assay [6] (at 50.0 µM), 41.8%.

Consider `C=CCOc1ccc2c(c1)CC=C1[C@@H]2CC[C@]2(C)C(=N\O)/C(=N/O)C[C@@H]12`, for which the growth inhibition in assay [1] (setting [7]) is 10%; in assay [1] (setting [8]), 95% (active); in assay [1] (at 50.0 µM) it was 98.8% (active); in assay [2] (setting [7]), -7%; in assay [2] (setting [8]), 99% (active); in assay [2] (at 50.0 µM) it was 99.1% (active). Further, the growth inhibition in assay [3] (setting [7]) was -9%; in assay [3] (setting [8]), 99% (active); in assay [3] (at 50.0 µM), 99% (active); in assay [4] (setting [7]), -2%; in assay [4] (setting [8]) it was 99% (active); in assay [4] (at 50.0 µM), 98.1% (active). For the same compound, the growth inhibition in assay [5] (setting [7]) is 1%; in assay [5] (setting [8]) it was 99% (active); in assay [5] (at 50.0 µM) it was 98.8% (active).

Turning to `O=C1c2cccnc2-c2nccc3c2c1nc1cc(Br)ccc13`, the growth inhibition in assay [1] (setting [7]) was 61%; in assay [1] (setting [8]), 98% (active); in assay [1] (at 50.0 µM), 88.7% (active); in assay [2] (setting [7]), 44%; in assay [2] (setting [8]), 99% (active); in assay [2] (at 50.0 µM), 92.2% (active). Moreover, the growth inhibition in assay [3] (setting [7]) was 94% (active); in assay [3] (setting [8]), 98% (active); in assay [3] (at 50.0 µM) it was 89.9% (active); in assay [4] (setting [7]), 28%; in assay [4] (setting [8]) it was 97% (active); in assay [4] (at 50.0 µM) it was 88.2% (active). Further, the growth inhibition in assay [5] (setting [7]) is 88% (active); in assay [5] (setting [8]), 98% (active); in assay [5] (at 50.0 µM), 89.2% (active); in assay [6] (setting [7]), 58%; in assay [6] (setting [8]), 98% (active); in assay [6] (at 50.0 µM), 77.2% (active).

On to `Cc1ccccc1[P+](C)(c1ccccc1C)c1ccccc1C`, for which the growth inhibition in assay [1] (setting [7]) was 56%; in assay [1] (setting [8]), 85% (active); in assay [1] (at 50.0 µM), 81% (active); in assay [2] (setting [7]), 18%; in assay [2] (setting [8]), 78% (active); in assay [2] (at 50.0 µM), 69.7%. Moreover, the growth inhibition was 31% in assay [3] (setting [7]); 89% (active) in assay [3] (setting [8]); 82.2% (active) in assay [3] (at 50.0 µM); 2% in assay [4] (setting [7]); 48% in assay [4] (setting [8]); 29.1% in assay [4] (at 50.0 µM). Besides, the growth inhibition was 27% in assay [5] (setting [7]); 85% (active) in assay [5] (setting [8]); 82.8% (active) in assay [5] (at 50.0 µM); 34% in assay [6] (setting [7]); 84% (active) in assay [6] (setting [8]); 71.8% (active) in assay [6] (at 50.0 µM).

As to `Nc1c(F)cccc1F`, the growth inhibition in assay [1] (setting [7]) is -2%; in assay [1] (setting [8]), 8%; in assay [1] (at 50.0 µM), -16.3%; in assay [2] (setting [7]), 2%; in assay [2] (setting [8]), 0%; in assay [2] (at 50.0 µM), 11.6%. The growth inhibition in assay [3] (setting [7]) was -3%; in assay [3] (setting [8]) it was 1%; in assay [3] (at 50.0 µM) it was -5.95%; in assay [4] (setting [7]), 2%; in assay [4] (setting [8]), -6%; in assay [4] (at 50.0 µM), 20.4%. Moreover, the growth inhibition is 2% in assay [5] (setting [7]), 7% in assay [5] (setting [8]) and -1.15% in assay [5] (at 50.0 µM).

As to `CCCCc1c2c(nc3c1CCc1cc4cc5c(nc4nc1-3)-c1nc3c(c(CCCC)c1CC5)CCC/C3=N/OC)/C(=N\OC)CCC2`, the growth inhibition is 0% in assay [1] (setting [7]); 76% (active) in assay [1] (setting [8]); 94.2% (active) in assay [1] (at 50.0 µM); 2% in assay [2] (setting [7]); 94% (active) in assay [2] (setting [8]); 96% (active) in assay [2] (at 50.0 µM). The growth inhibition in assay [3] (setting [7]) was -4%; in assay [3] (setting [8]), 90% (active); in assay [3] (at 50.0 µM), 95.8% (active); in assay [4] (setting [7]), -22%; in assay [4] (setting [8]), 93% (active); in assay [4] (at 50.0 µM) it was 95.3% (active). Further, the figures for the growth inhibition in assay [5] (setting [7]), in assay [5] (setting [8]) and in assay [5] (at 50.0 µM) were -5%, 90% (active) and 95.9% (active), respectively.

Consider `C=CCC(O)C(=O)OC1CC(C)CCC1C(C)(C)c1ccccc1` (stereo not drawn), for which the growth inhibition is -1% in assay [1] (setting [7]); 99% (active) in assay [1] (setting [8]); 99% (active) in assay [1] (at 50.0 µM); 6% in assay [2] (setting [7]); 99% (active) in assay [2] (setting [8]); 99.2% (active) in assay [2] (at 50.0 µM). Further, the growth inhibition was 8% in assay [3] (setting [7]); 99% (active) in assay [3] (setting [8]); 99.5% (active) in assay [3] (at 50.0 µM); -6% in assay [4] (setting [7]); 98% (active) in assay [4] (setting [8]); 98.8% (active) in assay [4] (at 50.0 µM). Moreover, the growth inhibition was 8% in assay [5] (setting [7]); 98% (active) in assay [5] (setting [8]); 99.4% (active) in assay [5] (at 50.0 µM); 9% in assay [6] (setting [7]); 98% (active) in assay [6] (setting [8]); 99.2% (active) in assay [6] (at 50.0 µM).

`O=C(Nc1ccccc1)c1ccc(Cl)cc1Cl`: the growth inhibition in assay [1] (setting [7]) is -15%; in assay [1] (setting [8]), -21%; in assay [1] (at 50.0 µM) it was 1.35%; in assay [2] (setting [7]), -9%; in assay [2] (setting [8]) it was -4%; in assay [2] (at 50.0 µM), 1.85%. Moreover, the growth inhibition in assay [3] (setting [7]) was -2%; in assay [3] (setting [8]) it was 7%; in assay [3] (at 50.0 µM) it was -3.15%; in assay [4] (setting [7]), 31%; in assay [4] (setting [8]) it was -50%; in assay [4] (at 50.0 µM), -7.95%. Also, the values for the growth inhibition in assay [5] (setting [7]), in assay [5] (setting [8]) and in assay [5] (at 50.0 µM) were 4%, -34% and 8.75%, respectively.

`CC(C(=O)O)c1c(-c2ccccc2)ccc2ccccc12` (stereo not drawn): the growth inhibition in assay [1] (setting [7]) is 37%; in assay [1] (setting [8]), 3%; in assay [1] (at 50.0 µM), 38.9%; in assay [2] (setting [7]), 22%; in assay [2] (setting [8]), 4%; in assay [2] (at 50.0 µM), 51.1%. Also, the growth inhibition is 2% in assay [3] (setting [7]); 32% in assay [3] (setting [8]); 51.5% in assay [3] (at 50.0 µM); -8% in assay [4] (setting [7]); 12% in assay [4] (setting [8]); 52.1% in assay [4] (at 50.0 µM). Moreover, the growth inhibition in assay [5] (setting [7]) was 6%; in assay [5] (setting [8]) it was 14%; in assay [5] (at 50.0 µM), 38.9%; in assay [6] (setting [7]) it was 5%; in assay [6] (setting [8]), 24%; in assay [6] (at 50.0 µM), 63.6%.

On to `CCCCC(CCc1ccccc1)(C(=O)O)c1ccccc1` (stereo not drawn), for which the growth inhibition in assay [1] (setting [7]) was 88% (active); in assay [1] (setting [8]), 99% (active); in assay [1] (at 50.0 µM), 99.4% (active); in assay [2] (setting [7]), 87% (active); in assay [2] (setting [8]), 99% (active); in assay [2] (at 50.0 µM), 99.5% (active). Besides, the growth inhibition is 68% in assay [3] (setting [7]); 99% (active) in assay [3] (setting [8]); 99.7% (active) in assay [3] (at 50.0 µM); 88% (active) in assay [4] (setting [7]); 99% (active) in assay [4] (setting [8]); 99% (active) in assay [4] (at 50.0 µM). Also, the growth inhibition is 72% (active) in assay [5] (setting [7]); 99% (active) in assay [5] (setting [8]); 99.5% (active) in assay [5] (at 50.0 µM); 92% (active) in assay [6] (setting [7]); 99% (active) in assay [6] (setting [8]); 99.4% (active) in assay [6] (at 50.0 µM).
